This is a sample that favours compounds with a hit; in the whole collection about 2.7% have one here.
PAX8 inh HTS = inhibitors of PAX8 transcriptional activity in RMG-I cells. RMG-I TPO-luciferase reporter, SteadyGlo, 24 h. inhibition, % at 12.6 µM. actives 1.2% (n = 360,000);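 active = mean replicate inhibition at least 60% with every replicate also reaching 60%; inconclusive = only one of the two criteria is met; inactive = mean below 60% and not all replicates reaching 60%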;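 note: luciferase light reporting Pax8 driven TPO promoter activity; plate controls were median of neutral control wells for no effect and mitoxantrone controls for full effect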
EWS-Fli block = EWS/Fli transcriptional activity inhibition. A673 NR0B1-luciferase reporter, viability-normalised. inhibition, % at 12.6 µM. actives 0.67% (n = 350,000);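 active = mean inhibition of at least 50% after viability correction, with every replicate also passing that limit; inconclusive = mean reaches 50% but only one of two replicates passes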;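 note: firefly luciferase signal divided by Alamar Blue viability fluorescence both relative to DMSO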
Env fusion inh = blocks HIV Env-driven cell-cell fusion | HeLa-JRFL Env/CEM21 cell fusion, luciferase | inhibition, % at 12.3 µM | actives 1.1% (n = 360,000) | AID 651610;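 active = mean replicate inhibition score of at least 50 and every replicate individually at or above 50; inconclusive = only one of the two criteria met; inactive = mean below 50 and not all replicates reaching 50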;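 note: 0% = plate neutral controls and 100% = maraviroc near 300 nM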
INS-1E GSIS act = primary screen for activators of insulin secretion dependent on glucose, INS-1E cells, GLuc reporter luminescence | actives 0.61% (n = 370,000) | activation, % at 16.6 µM | AID 743287 | INS-1E GLuc reporter insulin secretion, 2-3 h;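 active = lowest replicate activation of at least 40%, so every replicate reaches that level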;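 note: 0% = median of neutral control wells and 100% = median of IBMX positive control wells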
F508del corr = correctors of CFTR F508del function in bronchial epithelial cells. activity (quench increase), % at 7.58 µM. CFBE cells, YFP halide quenching; stimulated with forskolin plus potentiator P3; % fluorescence drop versus neutral controls. AID 720511. actives 0.36% (n = 350,000);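 active = mean added fluorescence quench of at least 8% versus neutral control, with both replicates also reaching 8%; inconclusive = only one of the mean or replicate conditions met; inactive = mean below 8% and not both replicates reaching 8%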;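 note: cells transiently co-express mutant CFTR-F508del with the halide-sensitive YFP; corrector assay measuring rescue of mutant channel to the surface after 24 h compound exposure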
PGC1a acetyl inh = PGC1a acetylation modulation, inhibitor mode; AID 651687; actives 0.17% (n = 350,000); U2OS PGC1a acetylation, AlphaScreen anti-acetyl-lysine; with virally co-expressed GCN5 acetyltransferase; inhibition, % at 15.6 µM;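 active = every replicate shows inhibition of at least 40%; inconclusive = mean inhibition at least 40% but some replicate below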;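 note: 0% = neutral control wells and 100% = positive control wells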
Numbers without * were called inactive; ? = inconclusive; · = not tested or not shown; [ ] = remark or other dose.

SMILES | PAX8 inh HTS | EWS-Fli block | Env fusion inh | INS-1E GSIS act | F508del corr | PGC1a acetyl inh
CN1[C@@H]2CN(S(C)(=O)=O)C[C@H]1C2c1ccc(Br)cc1 (some centres undefined) | · | · | · | -9 | · | ·
N[C@@H](Cc1ccc(N(CCCl)CCCl)cc1)C(=O)O | 16 | 35 | 15 | 12 | 2 | -5
O=c1[nH]cnc2nc(-c3ccc(N(CCCl)CCCl)cc3)[nH]c12 | -218 | -46 | -39 | 58* | 3 | 17
COc1ccc(OC(=O)N(C)C[C@@H]2OCc3ccccc3-c3c(n(C)c4ccccc34)C(=O)N([C@H](C)CO)C[C@@H]2C)cc1 | 24 | -83 | 69* | -23 | 2 | -3
CC1=CC(=C2C(=O)NC(=O)NC2=O)C=C(C(F)(F)F)N1Cc1ccccc1 | 6 | 4 | -33 | 16 | 1 | ·
CC=Cc1ccc2n(c1=O)C[C@H]1[C@H](CO)[C@@H](C(=O)OC)[C@@H]2N1CC1CCCCC1 (mixture of isomers) | 12 | 7 | · | -15 | 0 | ·
C=CCN1[C@@H]2CN(CC(F)(F)F)C[C@H]1C2c1ccc(Br)cc1 (some centres undefined) | · | · | · | 4 | · | ·
COc1cc2c(c(OC)c1OC)-c1ccc(O)cc1C(NC(C)=O)CC2 (centres undefined) | 80* | 25 | -130 | -19 | -3 | -1
COC(=O)[C@@H]1[C@@H](CO)[C@@H]2Cn3c(cccc3=O)[C@@H]2N1CC1CC1 | · | 7 | · | 10 | -1 | ·
O=C(O)CCCc1ccc(N(CCCl)CCCl)cc1 | -13 | 13 | -15 | 9 | 1 | 2
Cc1ccc(-c2cc(-c3ccc(C)cc3)[n+](-c3ccc(C(=O)[O-])cc3)c(-c3ccc(C)cc3)c2)cc1 | -3 | -5 | 10 | -42 | 0 | -8
COc1ccc(CN2Cc3cnnn3-c3ccccc3C2c2ccccc2)cc1 (centres undefined) | 32 | 30 | -12 | -15 | -1 | -14
CS(=O)(=O)N1C[C@@H]2C(c3ccccc3)[C@H](C1)N2CC1CC1 (some centres undefined) | · | · | · | 11 | · | ·
C[C@H]1C[C@@H](C)C(=O)[C@@H]([C@H](O)CC2CC(=O)NC(=O)C2)C1 | · | 39 | · | 7 | -2 | 68*
O=c1[nH]c(=O)n(-c2cccc3ccccc23)c(O)c1/C=N/N1CCCCC1c1cccnc1 (centres undefined) | 16 | -7 | 10 | 3 | 8.0* | -9
O=c1cccc2n1CC1CC2CN(c2nc(N3CCCCC3)nc(N3CCCCC3)n2)C1 (centres undefined) | 6 | 18 | 82* | -23 | -2 | 3
ClCCN(CCCl)c1ccc(-n2cnc3c(Cl)ncnc32)cc1 | 24 | 55* | 11 | · | -7 | 4
CCOC(=O)[C@]12Cc3cc(Cl)ccc3[C@H]1N(Cc1ccccc1)C(=O)c1cc(OC)ccc12 | 34 | 24 | 4 | -5 | 1 | ·
COc1ccc(-n2nnnc2C(c2cccs2)N2CCC(n3c(=O)[nH]c4ccccc43)CC2)cc1 (centres undefined) | 71* | 23 | -5 | -47 | 2 | -24
CCCCCC(=O)N[C@@H](c1ccccc1)[C@@H](O)C(=O)O[C@H]1C[C@@]2(O)[C@@H](OC(=O)c3ccccc3)C3[C@](C)(C(=O)[C@H](O)C(=C1C)C2(C)C)[C@@H](OC1OCC(O)C(O)C1O)C[C@H]1OC[C@@]31OC(C)=O (some centres undefined) | · | 46 | · | 5 | -1 | 1
CN(CC1COc2ccccc2O1)c1nc(-c2cccnc2)nc2ccccc12 (centres undefined) | 34 | · | 65* | -30 | · | 12
Cn1ncnc2c(=O)n(C)c(=O)nc1-2 | · | · | · | · | · | 100*
CC(C)CC(NC(=O)CCCNC(=O)CCC(=O)OC1O[C@H]2OC3(C)CC[C@H]4[C@H](C)CCC(C1C)C24OO3)C(=O)O (some centres undefined) | 74* | 17 | 7 | -15 | 4 | ·
CCCC#Cc1ccc([C@@H]2[C@@H](CO)N3CCCCN(C(=O)Cc4ccccn4)C[C@@H]23)cc1 | 2 | 10 | · | -12 | -4 | 9
CCCNC(=O)N1[C@@H]2c3ccc(-c4cccc(C(=O)N(C)C)c4)c(=O)n3C[C@H]1[C@H](CO)[C@H]2C(=O)O | -8 | 1 | · | 10 | 0 | -1
CC1(C)OC(c2ccccc2)=C/C(=C/C=C2C(=O)NC(=S)NC2=O)O1 | -44 | 13 | -4 | -1 | 17* | ·
O=C(Cc1ccncc1)N1CCCCN2[C@H](CO)[C@H](c3ccc(C#Cc4ccccc4F)cc3)[C@@H]2C1 | -2 | -4 | · | 4 | 3 | 3
